Common to all, as to test: DAPPL (digital affinity profiling via proximity ligation, sequencing); 10 mM Tris-HCl pH 7.5, 50 mM NaCl, 1 mM DTT, 4% glycerol, room temperature, 30 min; GST-TFs on glutathione beads, 16-mer random dsDNA library, 0.1% formaldehyde crosslink after washing; high values mean tight binding
The target in assay [1] is T1, FEV (Homo sapiens, UniProt Q99581 1-238).
T1 sequence: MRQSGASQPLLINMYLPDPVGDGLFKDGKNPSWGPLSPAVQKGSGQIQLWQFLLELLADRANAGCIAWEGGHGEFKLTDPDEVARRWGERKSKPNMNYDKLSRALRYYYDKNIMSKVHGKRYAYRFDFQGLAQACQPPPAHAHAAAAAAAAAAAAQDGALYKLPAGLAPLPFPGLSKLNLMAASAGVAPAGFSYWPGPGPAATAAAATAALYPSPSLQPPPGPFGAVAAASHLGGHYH
The conditions noted are these: protein: recombinant; tags: N-terminal GST; dsDNA, one strand shown. The gist of the method:
(§1)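 Human transcription factors were made in yeast as GST fusions, captured on glutathione beads and barcoded with DNA. With a tag-only sample included, the pool was incubated with 200 nmole of a random double-stranded 16-mer DNA library in Tris/NaCl/DTT/glycerol buffer at room temperature for 30 min, then crosslinked with 0.1% formaldehyde after washing, ligated by proximity, amplified and sequenced. For binding signal, each hexamer's read frequency for a factor is divided by its frequency for the tag-only sample.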

Assay [2] has as its target ETV5 (Homo sapiens, UniProt P41161 1-510). Particulars: protein: recombinant; tags: N-terminal GST; dsDNA, one strand shown. The gist of the method:
as §1

For assay [3], the target named is HSF1 (Homo sapiens, UniProt Q00613 1-529). The conditions noted are these: protein: recombinant; tags: N-terminal GST; chain copies: 3; dsDNA, one strand shown. The gist of the method:
as §1

For assay [4], the target named is T2, SPIC (Homo sapiens, UniProt Q8N5J4 1-248).
T2 sequence: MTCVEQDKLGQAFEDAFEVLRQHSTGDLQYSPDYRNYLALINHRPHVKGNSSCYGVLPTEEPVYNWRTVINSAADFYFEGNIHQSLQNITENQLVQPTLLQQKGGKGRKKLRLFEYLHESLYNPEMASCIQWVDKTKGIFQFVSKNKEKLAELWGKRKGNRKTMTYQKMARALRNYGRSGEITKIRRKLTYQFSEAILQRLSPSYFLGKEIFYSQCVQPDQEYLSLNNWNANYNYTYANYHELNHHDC
The conditions noted are these: protein: recombinant; tags: N-terminal GST; dsDNA, one strand shown. In a few lines: as §1

The target in assay [5] is ELF4 (Homo sapiens, UniProt Q99607 1-663). Particulars: protein: recombinant; tags: N-terminal GST; dsDNA, one strand shown. In a few lines: as §1
Chain of ELF4 (Q99607 whole entry): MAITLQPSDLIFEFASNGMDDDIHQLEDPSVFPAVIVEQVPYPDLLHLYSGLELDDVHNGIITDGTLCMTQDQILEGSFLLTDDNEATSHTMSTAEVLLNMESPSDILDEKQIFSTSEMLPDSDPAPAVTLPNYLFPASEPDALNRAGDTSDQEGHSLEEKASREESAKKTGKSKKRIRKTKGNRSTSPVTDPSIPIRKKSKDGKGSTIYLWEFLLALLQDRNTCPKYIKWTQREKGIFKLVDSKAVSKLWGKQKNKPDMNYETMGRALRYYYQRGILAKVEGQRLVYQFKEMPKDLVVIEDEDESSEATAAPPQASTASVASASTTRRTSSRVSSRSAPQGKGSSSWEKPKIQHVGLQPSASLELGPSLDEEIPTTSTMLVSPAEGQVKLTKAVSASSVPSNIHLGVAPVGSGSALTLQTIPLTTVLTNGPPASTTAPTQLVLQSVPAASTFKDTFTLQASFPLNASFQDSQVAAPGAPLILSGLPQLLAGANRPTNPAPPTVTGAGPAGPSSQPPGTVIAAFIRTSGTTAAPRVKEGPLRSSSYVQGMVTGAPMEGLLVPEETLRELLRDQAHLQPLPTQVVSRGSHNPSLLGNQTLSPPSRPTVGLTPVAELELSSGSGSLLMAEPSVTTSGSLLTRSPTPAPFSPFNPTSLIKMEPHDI
For assay [6], the target named is T3, ELK4 (Homo sapiens, UniProt P28324-2 1-405).
T3 sequence: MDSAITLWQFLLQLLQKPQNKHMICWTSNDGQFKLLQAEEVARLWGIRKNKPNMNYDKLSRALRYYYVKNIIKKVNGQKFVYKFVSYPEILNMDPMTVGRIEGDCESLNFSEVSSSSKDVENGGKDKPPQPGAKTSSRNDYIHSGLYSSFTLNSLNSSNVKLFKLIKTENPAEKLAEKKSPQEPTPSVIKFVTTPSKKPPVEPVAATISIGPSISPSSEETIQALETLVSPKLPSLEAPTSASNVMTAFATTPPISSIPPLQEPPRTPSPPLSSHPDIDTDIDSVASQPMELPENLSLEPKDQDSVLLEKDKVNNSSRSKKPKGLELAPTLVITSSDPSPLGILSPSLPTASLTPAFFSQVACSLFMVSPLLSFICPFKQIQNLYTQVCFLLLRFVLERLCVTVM
Particulars: protein: recombinant; tags: N-terminal GST; dsDNA, one strand shown. The gist of the method: as §1

The target in assay [7] is T4, ETV2 (Homo sapiens, UniProt O00321 1-342).
T4 sequence: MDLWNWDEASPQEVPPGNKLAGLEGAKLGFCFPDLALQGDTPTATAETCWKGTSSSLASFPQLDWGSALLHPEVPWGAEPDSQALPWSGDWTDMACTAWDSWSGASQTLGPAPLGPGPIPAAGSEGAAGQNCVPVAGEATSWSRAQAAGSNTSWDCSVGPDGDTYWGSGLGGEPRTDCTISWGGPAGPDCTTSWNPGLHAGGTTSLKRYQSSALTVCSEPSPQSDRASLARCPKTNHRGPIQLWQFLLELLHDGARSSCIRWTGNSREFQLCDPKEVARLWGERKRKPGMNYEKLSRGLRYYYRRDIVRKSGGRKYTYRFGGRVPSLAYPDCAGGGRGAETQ
The conditions noted are these: protein: recombinant; tags: N-terminal GST; dsDNA, one strand shown. In a few lines: as §1

Assay [8] concerns the target T5, ELF3 (Homo sapiens, UniProt P78545 1-371).
T5 sequence: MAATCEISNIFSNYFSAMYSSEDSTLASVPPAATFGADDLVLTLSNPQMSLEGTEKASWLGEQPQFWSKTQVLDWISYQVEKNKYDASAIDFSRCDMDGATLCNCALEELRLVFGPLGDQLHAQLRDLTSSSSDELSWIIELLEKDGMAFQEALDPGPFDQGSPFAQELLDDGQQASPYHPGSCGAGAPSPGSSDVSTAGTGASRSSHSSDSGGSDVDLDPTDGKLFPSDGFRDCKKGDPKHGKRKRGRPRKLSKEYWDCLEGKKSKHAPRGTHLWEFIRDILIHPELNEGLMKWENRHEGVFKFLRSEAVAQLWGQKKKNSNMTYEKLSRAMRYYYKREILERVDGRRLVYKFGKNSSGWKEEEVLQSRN
Particulars: protein: recombinant; tags: N-terminal GST; dsDNA, one strand shown. In a few lines:
as §1

Assay [9] has as its target CRX (Homo sapiens, UniProt O43186 1-299). The conditions noted are these: protein: recombinant; tags: N-terminal GST; dsDNA, one strand shown. The gist of the method: as §1
Assay [10] concerns the target ETV1 (Homo sapiens, UniProt P50549 1-477). Particulars: protein: recombinant; tags: N-terminal GST; dsDNA, one strand shown. The gist of the method:
as §1

Assay [11] addresses T6, ERF (Homo sapiens, UniProt P50548 1-548).
T6 sequence: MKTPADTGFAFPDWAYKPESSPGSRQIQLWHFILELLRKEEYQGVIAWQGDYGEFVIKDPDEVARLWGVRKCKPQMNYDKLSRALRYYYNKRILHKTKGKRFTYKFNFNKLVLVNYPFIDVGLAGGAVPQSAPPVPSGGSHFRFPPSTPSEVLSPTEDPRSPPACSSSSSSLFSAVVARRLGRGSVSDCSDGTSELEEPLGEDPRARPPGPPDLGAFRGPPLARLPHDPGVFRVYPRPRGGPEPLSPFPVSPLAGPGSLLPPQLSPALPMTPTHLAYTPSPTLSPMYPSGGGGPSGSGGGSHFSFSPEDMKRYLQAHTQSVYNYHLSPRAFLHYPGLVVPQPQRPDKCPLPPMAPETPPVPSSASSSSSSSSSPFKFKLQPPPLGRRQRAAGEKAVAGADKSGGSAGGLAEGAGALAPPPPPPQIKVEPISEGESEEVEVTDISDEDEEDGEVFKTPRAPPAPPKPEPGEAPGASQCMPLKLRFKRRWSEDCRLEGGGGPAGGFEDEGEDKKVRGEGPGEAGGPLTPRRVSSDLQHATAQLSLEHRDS
Particulars: protein: recombinant; tags: N-terminal GST; dsDNA, one strand shown. The gist of the method:
as §1

The target of assay [12] is T7, ETV3L (Homo sapiens, UniProt Q6ZN32 1-361).
T7 sequence: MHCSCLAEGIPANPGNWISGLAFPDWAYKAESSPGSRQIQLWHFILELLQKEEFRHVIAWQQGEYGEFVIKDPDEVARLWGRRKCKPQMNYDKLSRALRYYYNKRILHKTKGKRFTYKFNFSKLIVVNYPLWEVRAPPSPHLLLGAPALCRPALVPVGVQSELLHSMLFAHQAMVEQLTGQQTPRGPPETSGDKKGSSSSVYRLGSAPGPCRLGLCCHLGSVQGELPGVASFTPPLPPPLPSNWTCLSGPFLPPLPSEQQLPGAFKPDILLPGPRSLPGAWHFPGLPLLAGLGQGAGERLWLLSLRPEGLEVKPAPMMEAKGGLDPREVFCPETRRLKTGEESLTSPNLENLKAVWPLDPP
Particulars: protein: recombinant; tags: N-terminal GST; dsDNA, one strand shown. In a few lines:
as §1

Assay [13] deals with T8, ETS2 (Homo sapiens, UniProt P15036 1-469).
T8 sequence: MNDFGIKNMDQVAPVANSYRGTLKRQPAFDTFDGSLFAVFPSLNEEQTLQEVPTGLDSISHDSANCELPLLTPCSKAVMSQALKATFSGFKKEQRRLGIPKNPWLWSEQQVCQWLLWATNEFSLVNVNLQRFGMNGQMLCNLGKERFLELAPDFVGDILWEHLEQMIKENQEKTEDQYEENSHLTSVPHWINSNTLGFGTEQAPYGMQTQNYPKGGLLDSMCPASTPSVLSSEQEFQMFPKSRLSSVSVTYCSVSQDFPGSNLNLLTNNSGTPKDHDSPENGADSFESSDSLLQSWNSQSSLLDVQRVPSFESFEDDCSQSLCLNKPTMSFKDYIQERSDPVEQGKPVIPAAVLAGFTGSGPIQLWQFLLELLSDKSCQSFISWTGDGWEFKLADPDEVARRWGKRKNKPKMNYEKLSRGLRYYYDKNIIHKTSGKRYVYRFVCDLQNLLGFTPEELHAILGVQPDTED
The conditions noted are these: protein: recombinant; tags: N-terminal GST; dsDNA, one strand shown. The gist of the method: as §1

In assay [14] the target is T9, SPDEF (Homo sapiens, UniProt O95238 1-335).
T9 sequence: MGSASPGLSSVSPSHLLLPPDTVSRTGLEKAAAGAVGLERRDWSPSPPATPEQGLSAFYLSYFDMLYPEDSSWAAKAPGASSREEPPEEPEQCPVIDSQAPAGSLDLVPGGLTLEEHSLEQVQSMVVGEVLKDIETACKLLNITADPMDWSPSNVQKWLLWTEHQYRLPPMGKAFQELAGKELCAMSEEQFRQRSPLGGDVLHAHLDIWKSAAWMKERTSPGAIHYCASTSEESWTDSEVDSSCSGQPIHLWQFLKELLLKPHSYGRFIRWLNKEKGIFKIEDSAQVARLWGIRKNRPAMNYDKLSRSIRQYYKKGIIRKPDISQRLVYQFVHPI
The conditions noted are these: protein: recombinant; tags: N-terminal GST; dsDNA, one strand shown. In a few lines: as §1

Assay [15] addresses T10, ETV7 (Homo sapiens, UniProt Q9Y603 1-341).
T10 sequence: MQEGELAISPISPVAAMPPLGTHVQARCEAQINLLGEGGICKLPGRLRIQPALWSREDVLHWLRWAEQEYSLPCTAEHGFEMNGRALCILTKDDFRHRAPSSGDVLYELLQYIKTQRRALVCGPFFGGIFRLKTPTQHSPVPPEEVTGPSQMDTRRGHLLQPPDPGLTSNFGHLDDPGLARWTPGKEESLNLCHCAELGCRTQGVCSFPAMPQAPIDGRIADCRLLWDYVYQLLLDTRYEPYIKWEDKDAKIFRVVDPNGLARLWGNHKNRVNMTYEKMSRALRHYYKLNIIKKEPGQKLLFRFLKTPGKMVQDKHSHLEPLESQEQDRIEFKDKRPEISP
Particulars: protein: recombinant; tags: N-terminal GST; dsDNA, one strand shown. The gist of the method: as §1

Assay [16] deals with T11, ELF5 (Homo sapiens, UniProt Q9UKW6-2 1-255).
T11 sequence: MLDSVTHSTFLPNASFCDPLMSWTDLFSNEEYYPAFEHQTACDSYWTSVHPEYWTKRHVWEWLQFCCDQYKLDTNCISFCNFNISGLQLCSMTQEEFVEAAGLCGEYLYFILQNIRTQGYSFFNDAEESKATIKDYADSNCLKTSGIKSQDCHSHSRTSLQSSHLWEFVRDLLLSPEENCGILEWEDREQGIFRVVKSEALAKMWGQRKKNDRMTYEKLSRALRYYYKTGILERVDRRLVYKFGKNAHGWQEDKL
The conditions noted are these: protein: recombinant; tags: N-terminal GST; dsDNA, one strand shown. The gist of the method:
as §1

In assay [17] the target is T12, ETV3 (Homo sapiens, UniProt P41162-2 1-143).
T12 sequence: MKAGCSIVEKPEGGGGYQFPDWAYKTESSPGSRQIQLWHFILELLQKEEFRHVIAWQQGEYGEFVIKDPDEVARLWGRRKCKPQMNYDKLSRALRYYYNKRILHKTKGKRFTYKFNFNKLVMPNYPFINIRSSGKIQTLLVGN
Particulars: protein: recombinant; tags: N-terminal GST; dsDNA, one strand shown. In a few lines:
as §1

The target of assay [18] is ETV6 (Homo sapiens, UniProt P41212 1-452). The conditions noted are these: protein: recombinant; tags: N-terminal GST; dsDNA, one strand shown. In a few lines:
as §1

For one sequence, binding signal results are on record in paper PMC7862700, “An all-to-all approach to the identification of sequence-specific readers for epigenetic DNA modifications on cytosine”.

Chain of HSF1 (Q00613 whole entry): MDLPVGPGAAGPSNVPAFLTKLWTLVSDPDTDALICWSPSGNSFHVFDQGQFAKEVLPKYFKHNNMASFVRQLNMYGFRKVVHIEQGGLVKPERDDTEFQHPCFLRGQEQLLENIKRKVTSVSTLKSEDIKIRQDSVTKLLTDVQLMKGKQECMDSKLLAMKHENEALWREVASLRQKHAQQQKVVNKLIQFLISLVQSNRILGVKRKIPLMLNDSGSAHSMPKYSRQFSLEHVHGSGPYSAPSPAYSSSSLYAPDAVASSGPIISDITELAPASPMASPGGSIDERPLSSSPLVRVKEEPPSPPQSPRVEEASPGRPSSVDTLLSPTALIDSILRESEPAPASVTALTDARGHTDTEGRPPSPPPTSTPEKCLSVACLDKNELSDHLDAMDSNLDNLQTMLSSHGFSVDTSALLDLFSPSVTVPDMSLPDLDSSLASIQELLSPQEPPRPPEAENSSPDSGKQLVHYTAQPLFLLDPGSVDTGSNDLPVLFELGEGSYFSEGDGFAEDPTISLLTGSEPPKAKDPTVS
Chain of ETV1 (P50549 whole entry): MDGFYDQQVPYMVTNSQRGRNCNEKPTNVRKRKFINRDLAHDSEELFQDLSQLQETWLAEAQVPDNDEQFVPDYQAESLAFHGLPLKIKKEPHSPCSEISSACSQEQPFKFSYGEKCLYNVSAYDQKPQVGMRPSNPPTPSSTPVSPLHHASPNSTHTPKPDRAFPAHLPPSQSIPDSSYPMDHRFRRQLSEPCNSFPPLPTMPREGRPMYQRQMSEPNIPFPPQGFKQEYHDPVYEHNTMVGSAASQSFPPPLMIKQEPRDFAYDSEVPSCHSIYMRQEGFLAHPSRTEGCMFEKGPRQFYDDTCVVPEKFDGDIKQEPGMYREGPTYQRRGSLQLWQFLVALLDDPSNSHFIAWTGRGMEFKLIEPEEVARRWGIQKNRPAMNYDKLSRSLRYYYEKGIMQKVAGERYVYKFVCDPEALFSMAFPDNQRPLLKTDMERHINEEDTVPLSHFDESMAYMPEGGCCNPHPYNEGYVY
Chain of ETV5 (P41161 whole entry): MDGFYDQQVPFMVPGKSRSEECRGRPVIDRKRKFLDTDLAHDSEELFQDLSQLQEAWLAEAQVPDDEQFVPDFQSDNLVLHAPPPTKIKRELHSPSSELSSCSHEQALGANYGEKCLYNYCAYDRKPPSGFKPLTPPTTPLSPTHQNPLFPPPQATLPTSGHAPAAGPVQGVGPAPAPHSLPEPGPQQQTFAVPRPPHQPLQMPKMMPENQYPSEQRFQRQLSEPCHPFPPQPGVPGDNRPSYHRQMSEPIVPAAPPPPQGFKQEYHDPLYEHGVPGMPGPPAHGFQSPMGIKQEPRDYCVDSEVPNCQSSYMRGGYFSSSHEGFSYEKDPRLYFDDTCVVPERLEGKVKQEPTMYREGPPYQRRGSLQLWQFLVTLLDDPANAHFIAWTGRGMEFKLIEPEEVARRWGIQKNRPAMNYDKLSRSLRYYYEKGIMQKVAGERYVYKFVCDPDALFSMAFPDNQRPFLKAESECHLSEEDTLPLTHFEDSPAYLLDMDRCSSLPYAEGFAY
Chain of ETV6 (P41212 whole entry): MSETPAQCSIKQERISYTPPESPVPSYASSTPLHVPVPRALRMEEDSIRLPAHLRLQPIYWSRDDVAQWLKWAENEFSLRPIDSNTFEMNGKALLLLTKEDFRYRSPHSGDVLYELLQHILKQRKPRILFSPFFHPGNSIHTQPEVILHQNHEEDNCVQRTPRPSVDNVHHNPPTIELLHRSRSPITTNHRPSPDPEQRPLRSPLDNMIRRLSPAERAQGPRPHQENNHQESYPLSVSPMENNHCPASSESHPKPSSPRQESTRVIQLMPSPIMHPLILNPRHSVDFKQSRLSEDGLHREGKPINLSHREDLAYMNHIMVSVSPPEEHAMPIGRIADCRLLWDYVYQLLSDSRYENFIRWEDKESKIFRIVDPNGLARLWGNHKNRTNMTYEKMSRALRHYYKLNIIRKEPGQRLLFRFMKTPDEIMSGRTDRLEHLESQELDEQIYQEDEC
Chain of CRX (O43186 whole entry): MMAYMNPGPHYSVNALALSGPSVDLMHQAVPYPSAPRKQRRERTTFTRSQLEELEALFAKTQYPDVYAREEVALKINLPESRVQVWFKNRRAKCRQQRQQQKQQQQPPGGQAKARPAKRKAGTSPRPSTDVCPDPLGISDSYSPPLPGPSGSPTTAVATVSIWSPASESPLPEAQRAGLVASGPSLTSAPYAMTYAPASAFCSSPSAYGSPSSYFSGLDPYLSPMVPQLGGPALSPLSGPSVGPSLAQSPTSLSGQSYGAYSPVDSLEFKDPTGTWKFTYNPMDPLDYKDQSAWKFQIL

As for ATGAAA, the binding signal in assay [1] is 1.13 fold enrichment (6-mer frequency, TF over GST control); in [2], 1.12 fold enrichment (6-mer frequency, TF over GST control); in [3], 1.16 fold enrichment (6-mer frequency, TF over GST control); in assay [4] it was 1.24 fold enrichment (6-mer frequency, TF over GST control); in assay [5], 1.2 fold enrichment (6-mer frequency, TF over GST control); in assay [6] it was 1.21 fold enrichment (6-mer frequency, TF over GST control). In addition, the binding signal is 1.15 fold enrichment (6-mer frequency, TF over GST control) in assay [7]; 1.19 fold enrichment (6-mer frequency, TF over GST control) in [8]; 1.08 fold enrichment (6-mer frequency, TF over GST control) in assay [9]; 1.2 fold enrichment (6-mer frequency, TF over GST control) in assay [10]; 1.21 fold enrichment (6-mer frequency, TF over GST control) in assay [11]; 1.16 fold enrichment (6-mer frequency, TF over GST control) in [12]. The binding signal in assay [13] is 1.15 fold enrichment (6-mer frequency, TF over GST control); in [14], 1.06 fold enrichment (6-mer frequency, TF over GST control); in assay [15] it was 1.07 fold enrichment (6-mer frequency, TF over GST control); in assay [16] it was 1.13 fold enrichment (6-mer frequency, TF over GST control); in assay [17] it was 1.1 fold enrichment (6-mer frequency, TF over GST control); in assay [18], 1.1 fold enrichment (6-mer frequency, TF over GST control).
